# Reference: PubChem BioAssay
# Unmarked numbers belong to inactive results. Entries that show only a call come without a potency. For some assays here: Potency and affinity values are given separately. Activity calls are given as the source filed them. Unless noted, how the calls were made is not given here.
# Experiments:
# [1] = antimalarial activity against Dd2 strain (AID 2302;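 active means growth inhibition above 50% at the single 2 µM test dose, taken to imply half-maximal potency below 2 µM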); details: P. falciparum Dd2 in RBCs, LDH growth readout, 72 h; at 2 µM; hits give high values
# [2] = human hepatoma cell viability loss – ATP luminescence, cytotoxicity control for P. falciparum antimalarial project, primary screen (AID 2303;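 active means inhibition above 50%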); details: HepG2 viability, 24-48 h, at 10 µM, hits give high values
# [3] = biological target: L-lactate dehydrogenase (Plasmodium falciparum (isolate CDC / Honduras)) (UniProt Q27743); assay: PfLDH activity inhibition – cell lysate, 3D7 strain, counter-screen for P. falciparum growth inhibition project (AID 2304); details: P. falciparum 3D7 crude extract, LDH APAD/NBT absorbance; at 2 µM; hits give high values
# [4] = inhibition of 3D7 malaria parasite growth – strain 3D7 (AID 2306); details: P. falciparum 3D7 erythrocytic growth, LDH absorbance, 72 h; at 2 µM; hits give high values
# [5] = biological target: Calcium-dependent protein kinase 1 (Plasmodium falciparum (isolate 3D7)) (UniProt P62344); assay: PfCDPK1 kinase inhibitors, biochemical, TCAMS library (AID 1159585; cut-off not given, nearly all actives have IC50 up to about 0.98 µM;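 further: inhibitors leave more ATP so luminescence rises with inhibition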); details: recombinant PfCDPK1, Kinase-Glo ATP depletion luminescence
# [6] = biological target: Plasmodium falciparum protein kinase 6 (PK6, PF3D7_1337100) (UniProt Q8IDW1); assay: PfPK6 kinase inhibitors, biochemical, TCAMS library (AID 1159586); details: recombinant PfPK6, Kinase-Glo ATP depletion luminescence
# [7] = biological target: Protein kinase 7 (PK7), Plasmodium falciparum 3D7 (PF3D7_0213400) (UniProt Q7YTF7); assay: inhibition of Plasmodium PK7 catalytic activity – biochemical, TCAMS antimalarial set, Kinase-Glo luminescence (AID 1159587); details: recombinant PfPK7, Kinase-Glo ATP depletion luminescence
# [8] = biological target: Calcium-dependent protein kinase 4 (Plasmodium falciparum (isolate 3D7)) (UniProt Q8IBS5); assay: PfCDPK4 kinase inhibitors, biochemical, TCAMS library (AID 1159588; cut-off not given, nearly all actives have IC50 up to about 0.91 µM); details: recombinant PfCDPK4, Kinase-Glo ATP depletion luminescence
# Sequence of Calcium-dependent protein kinase 4 (Plasmodium falciparum (isolate 3D7)) (Q8IBS5 whole entry, looked up): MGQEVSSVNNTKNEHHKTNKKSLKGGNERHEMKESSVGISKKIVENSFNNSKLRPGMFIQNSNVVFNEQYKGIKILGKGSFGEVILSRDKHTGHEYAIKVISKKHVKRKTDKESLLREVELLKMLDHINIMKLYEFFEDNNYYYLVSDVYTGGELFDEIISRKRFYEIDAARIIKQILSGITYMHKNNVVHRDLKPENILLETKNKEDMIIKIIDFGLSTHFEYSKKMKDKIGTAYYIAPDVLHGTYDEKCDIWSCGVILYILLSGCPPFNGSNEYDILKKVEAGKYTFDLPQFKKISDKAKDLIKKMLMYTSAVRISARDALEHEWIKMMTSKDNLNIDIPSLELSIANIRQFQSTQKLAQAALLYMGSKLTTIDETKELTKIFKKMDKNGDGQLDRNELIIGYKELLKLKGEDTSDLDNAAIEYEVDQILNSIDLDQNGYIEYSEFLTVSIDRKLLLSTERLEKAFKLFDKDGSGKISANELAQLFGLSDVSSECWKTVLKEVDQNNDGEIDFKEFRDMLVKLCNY
# Sequence of Plasmodium falciparum protein kinase 6 (PK6, PF3D7_1337100) (Q8IDW1 1-305): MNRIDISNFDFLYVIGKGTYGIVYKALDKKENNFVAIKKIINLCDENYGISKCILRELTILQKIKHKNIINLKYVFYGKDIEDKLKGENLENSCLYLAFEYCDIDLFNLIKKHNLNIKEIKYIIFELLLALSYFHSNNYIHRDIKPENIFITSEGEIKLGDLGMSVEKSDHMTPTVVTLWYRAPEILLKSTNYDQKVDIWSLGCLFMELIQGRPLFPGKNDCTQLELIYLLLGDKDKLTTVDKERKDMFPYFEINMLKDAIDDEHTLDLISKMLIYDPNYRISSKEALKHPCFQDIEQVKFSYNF
# Sequence of L-lactate dehydrogenase (Plasmodium falciparum (isolate CDC / Honduras)) (Q27743 whole entry, looked up): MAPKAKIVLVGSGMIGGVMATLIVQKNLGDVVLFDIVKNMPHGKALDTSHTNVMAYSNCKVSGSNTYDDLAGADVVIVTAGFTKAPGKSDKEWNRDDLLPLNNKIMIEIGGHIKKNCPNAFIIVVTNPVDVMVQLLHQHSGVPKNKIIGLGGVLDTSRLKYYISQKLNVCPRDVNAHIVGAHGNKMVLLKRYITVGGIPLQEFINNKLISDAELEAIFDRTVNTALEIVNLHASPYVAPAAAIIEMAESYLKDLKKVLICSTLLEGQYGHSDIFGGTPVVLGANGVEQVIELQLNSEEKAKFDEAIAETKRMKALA
# Sequence of Calcium-dependent protein kinase 1 (Plasmodium falciparum (isolate 3D7)) (P62344 whole entry, looked up): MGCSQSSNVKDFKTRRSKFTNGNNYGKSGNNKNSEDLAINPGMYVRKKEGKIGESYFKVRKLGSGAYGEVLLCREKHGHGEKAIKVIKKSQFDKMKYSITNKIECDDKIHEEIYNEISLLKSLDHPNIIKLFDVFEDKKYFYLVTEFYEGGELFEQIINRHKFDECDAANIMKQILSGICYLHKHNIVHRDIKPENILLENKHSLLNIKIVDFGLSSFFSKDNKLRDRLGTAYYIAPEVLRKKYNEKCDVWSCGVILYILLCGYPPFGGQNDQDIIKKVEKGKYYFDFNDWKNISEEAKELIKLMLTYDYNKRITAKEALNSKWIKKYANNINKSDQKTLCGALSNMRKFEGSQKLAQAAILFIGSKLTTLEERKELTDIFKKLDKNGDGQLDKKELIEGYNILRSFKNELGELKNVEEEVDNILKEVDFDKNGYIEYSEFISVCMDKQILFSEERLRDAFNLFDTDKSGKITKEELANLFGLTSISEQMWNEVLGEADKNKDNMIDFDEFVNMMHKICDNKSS
# Sequence of Protein kinase 7 (PK7), Plasmodium falciparum 3D7 (PF3D7_0213400) (Q7YTF7 1-343): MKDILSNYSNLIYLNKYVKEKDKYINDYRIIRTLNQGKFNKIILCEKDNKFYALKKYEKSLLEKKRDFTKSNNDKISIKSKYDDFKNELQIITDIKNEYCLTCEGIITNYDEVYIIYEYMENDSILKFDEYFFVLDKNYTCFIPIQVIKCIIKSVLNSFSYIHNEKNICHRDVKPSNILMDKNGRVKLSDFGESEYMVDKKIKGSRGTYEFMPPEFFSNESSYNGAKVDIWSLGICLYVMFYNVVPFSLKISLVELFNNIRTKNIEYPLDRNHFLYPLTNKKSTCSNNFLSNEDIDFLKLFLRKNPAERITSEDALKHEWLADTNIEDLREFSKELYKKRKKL
Compound,growth inhibition [1],inhibition [2],inhibition [3] [%],growth inhibition [4],outcome [5],outcome [6],outcome [7],outcome [8]
O=C(CN1CCCCC1)Nc1ccc(Nc2nccc(NCC(O)c3ccccc3)n2)cc1 (stereo not given),95% (active),62% (active),3,101% (active),inactive,inactive,inactive,inactive
O=C(Nc1ccccc1)c1ccc(-c2cc3ccncc3cc2OC2CCNCC2)s1,8%,-1%,-2,100% (active),inactive,inactive,inactive,inactive
CCN(CCCNc1nc(=S)[nH]c2cc(OC)c(OC)cc12)c1ccccc1,23%,14%,-2,100% (active),inactive,inactive,inactive,inactive
CCCCOC(=O)c1ccc(Nc2cc(C)nc3ccc(OC)cc23)cc1,96% (active),4%,-5,100% (active),inactive,inactive,inactive,inactive
CN(C(=O)/C=C/c1ccccc1F)C1CCN(CCCCCNC(=O)/C=C/c2ccc(Cl)c(Cl)c2)CC1,59% (active),73% (active),-1,89% (active),inactive,inactive,inactive,inactive
Cc1ccc(NC(=O)c2cccc(C#N)c2)cc1-c1ccc(C(=O)Nc2ccncc2)cc1,64% (active),38%,-1,94% (active),inactive,inactive,inactive,inactive
FC(F)(F)c1cccc(Nc2nc3ccccc3nc2Nc2cccc(C(F)(F)F)c2)c1,100% (active),45%,2,101% (active),inactive,inactive,inactive,inactive
Fc1cc(Cl)ccc1Nc1ccnc2cc(-c3ccc(CN4CCCCC4)o3)ccc12,99% (active),16%,-1,100% (active),inactive,inactive,inactive,inactive
CNCCNCc1cccc(-c2cccc(-c3nc4ccc(C(F)(F)F)cc4[nH]3)c2)c1,97% (active),22%,-2,100% (active),inactive,inactive,inactive,inactive
C#Cc1cccc(NC(=O)[C@H](CC2CCCCC2)Nc2ccc(C#N)c3ccccc23)c1,99% (active),48%,-1,100% (active),inactive,inactive,inactive,inactive
COc1cccc(CNC[C@@H](O)[C@H](Cc2ccccc2)NC(=O)c2cc(N3CCCC3=O)c3[nH]cc(C(C)C)c3c2)c1,98% (active),5%,3,96% (active),inactive,inactive,inactive,inactive
CO/C(=C\C=C\c1cc2cc(Cl)c(Cl)cc2[nH]1)C(=O)NC1CCN(CCOc2ccccc2)CC1,94% (active),35%,-3,101% (active),inactive,inactive,inactive,inactive
Cc1ccoc1C(=O)Nc1cccc(-c2cccc(-c3nc4ccc(C(F)(F)F)cc4[nH]3)c2)c1,37%,39%,-6,98% (active),inactive,inactive,inactive,inactive
N#Cc1ccc(NC(=NCc2cccnc2)Nc2ccc(-c3ccccc3)cc2)c(O)c1,46%,2%,-3,101% (active),inactive,inactive,inactive,inactive
CC(CNCc1cn(Cc2cc(Br)cc(Br)c2)c2ccccc12)CNc1cc(=O)c2ccccc2[nH]1 (stereo not given),50% (active),10%,6,100% (active),inactive,inactive,inactive,inactive
O=C(Nc1ccc(OC2CCN(Cc3ccccc3)C2)c(Cl)c1)c1ccco1 (stereo not given),94% (active),13%,6,95% (active),inactive,inactive,inactive,inactive
Cc1ccnc2nc(C(=O)Nc3cc(C(F)(F)F)ccc3N3CCCCC3)nn12,94% (active),7%,-5,96% (active),inactive,inactive,inactive,inactive
C[C@H](NC(=O)C1CCCC1)C(=O)Nc1ccc(-c2ccc(-c3nc4ccc(C(F)(F)F)cc4[nH]3)cc2)cc1,70% (active),34%,-4,99% (active),inactive,inactive,inactive,inactive
NC(N)=NN=CC(=O)Nc1cccc(C(F)(F)F)c1,25%,21%,1,99% (active),inactive,inactive,inactive,inactive
CCCCCCNc1cc(C)nc2ccc(OC)cc12,94% (active),19%,-2,100% (active),inactive,inactive,inactive,inactive

Compound,growth inhibition [1],inhibition [2],inhibition [3] [%],growth inhibition [4],outcome [5],outcome [6],outcome [7],outcome [8]
COc1ccc2nccc([C@@H](O)CN3CCC(NCc4nc5ccc(F)cc5[nH]4)CC3)c2c1,4%,20%,-2,100% (active),inactive,inactive,inactive,inactive
OC1(Cc2ccccc2)CCN(Cc2cccc(-c3c[nH]c4nc(NC5CCCC5)ncc34)c2)CC1,35%,45%,4,96% (active),inactive,inactive,inactive,inactive
N=c1n(Cc2ccccc2)c2ccccc2n1CC(O)c1ccc(Cl)c(Cl)c1 (stereo not given),98% (active),40%,4,95% (active),inactive,inactive,inactive,inactive
O=C(NCc1cccc2ccccc12)C(c1cc2ccccc2o1)N1CCN(C(c2ccccc2)c2ccccc2)CC1 (stereo not given),90% (active),-3%,-2,99% (active),inactive,inactive,inactive,inactive
COC(=O)c1cccc(CNCc2cccc(-c3cccc(-c4nc5ccccc5[nH]4)c3)c2)c1,58% (active),3%,-3,95% (active),inactive,inactive,inactive,inactive
CC(C)CC(=O)N1CCNC[C@@H]1C(=O)NCc1ccc(Cl)c(Cl)c1,16%,-3%,-3,99% (active),inactive,inactive,inactive,inactive
COc1ccc(NS(=O)(=O)c2ccccc2Br)cc1N1CCN(C)CC1,3%,2%,-3,94% (active),inactive,inactive,inactive,inactive
O=C(/C=C/c1ccc(Cl)c(Cl)c1)NCCCCCN1CCC(NC(=O)Nc2ccc(F)c(F)c2)CC1,4%,24%,2,99% (active),inactive,inactive,inactive,inactive
COC(=O)c1cc(C(O)CNC(C)CCCc2ccccc2)ccc1O (stereo not given),97% (active),17%,0,99% (active),inactive,inactive,inactive,inactive
CCCCCCCCS(=O)(=O)NCCCC1CCN(CCCCCNC(=O)C=Cc2ccc(Cl)c(Cl)c2)CC1,26%,100% (active),6,91% (active),inactive,inactive,inactive,inactive
O=C(Nc1cc(Cl)ccc1Cl)N[C@H]1CCN(CCCCCNC(=O)[C@@H]2C[C@H]2c2ccc(Cl)c(Cl)c2)C1,1%,49%,0,97% (active),inactive,inactive,inactive,inactive
COc1cc(F)c2ncc(Cl)c([C@@H](O)CN3CCC(NCc4cc5c(cn4)OCCO5)CC3)c2c1,100% (active),11%,2,101% (active),inactive,inactive,inactive,inactive
O=C(/C=C/c1ccc(Cl)c(Cl)c1)NCCCCCN1CCC(c2c[nH]c3ccccc23)CC1,7%,33%,-2,99% (active),inactive,inactive,inactive,inactive
CN1CCCC(CN2CCN(Cc3cccc(-c4ccc(-c5nc6ccc(F)cc6[nH]5)cc4)c3)CC2)C1 (stereo not given),100% (active),78% (active),-1,101% (active),inactive,inactive,inactive,inactive
COc1cc(-c2cc3cc(Cl)c(Cl)cc3[nH]2)ccc1C(=O)NC1CCN(Cc2ccccc2)CC1,101% (active),12%,-3,102% (active),inactive,inactive,inactive,inactive
O=C(Nc1nc(-c2cc(F)ccc2F)cs1)c1cncc(Br)c1,3%,16%,-4,85% (active),inactive,inactive,inactive,inactive
COc1cccc2cc(C(=O)N[C@@H](CC(C)C)C(=O)N[C@H](/C=N/N3CCOC3=O)Cc3ccccc3)oc12,70% (active),6%,-1,96% (active),inactive,inactive,inactive,inactive
C=CCN1C(=O)C(C(C)=O)=C(O)C1c1ccccc1 (stereo not given),97% (active),41%,-4,93% (active),inactive,inactive,inactive,inactive
COc1cccc(C(=O)Nc2nonc2-c2ccc(OC)c(OC)c2)c1,50% (active),7%,-8,97% (active),inactive,inactive,inactive,inactive
Cc1ccc(S(=O)(=O)c2nc(S(=O)(=O)c3ccccc3)sc2NCC2CCCO2)cc1 (stereo not given),17%,4%,0,88% (active),inactive,inactive,inactive,inactive
